Hits are enriched below; roughly 3.9% of the tested compounds scored in any of these assays.
Rtt109 Vps75 – inhibitors of C. albicans Rtt109/Vps75 HAT, primary screen, biochemical, ThioGlo CoA-SH fluorescence, plate reader; 0.16% of 330,000 active; purified Rtt109/Vps75, 4 h; AID 540336, 2011; inhibition, % at 34.9 µM;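 active = inhibition of at least 50% in every replicate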
Target sequence (Q5AAJ8 whole entry, looked up): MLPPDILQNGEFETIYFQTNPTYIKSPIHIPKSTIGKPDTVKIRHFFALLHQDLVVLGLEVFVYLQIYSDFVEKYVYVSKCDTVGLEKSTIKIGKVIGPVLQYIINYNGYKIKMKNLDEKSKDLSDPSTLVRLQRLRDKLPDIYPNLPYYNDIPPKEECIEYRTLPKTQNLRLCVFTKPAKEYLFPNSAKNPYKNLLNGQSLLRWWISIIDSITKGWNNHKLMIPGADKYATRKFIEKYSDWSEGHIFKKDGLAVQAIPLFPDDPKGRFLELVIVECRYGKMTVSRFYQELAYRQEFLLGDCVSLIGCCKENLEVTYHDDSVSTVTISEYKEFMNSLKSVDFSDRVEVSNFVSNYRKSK
WT yeast gro inh – growth inhibition of WT strain, primary screen, mitochondrial fusion inhibitor project, WT and mutant strains, chemical genetic; mitochondrial fusion phenotypic screen; inhibition, % at 10 µM; 2.1% of 190,000 active; in the data active = inhibition above about 58%; tested in S. cerevisiae
TPT1 inhibitor – Candida albicans TPT1 enzyme inhibitors, primary screen, biochemical, fluorescence polarization | tRNA 2'-phosphotransferase TPT1 (Candida albicans SC5314) | recombinant caTPT1, FP RNA substrate dephosphorylation | inhibition, % at 5 µM | 0.81% of 300,000 active | AID 1962, 2009;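 active = inhibition above the mean of all tested compounds plus 3 SD, set per screening campaign, cut at about 24% in these data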;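 also: plate controls were DMSO alone for no effect and ferristatin control at 100 nM for full effect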
SKKanGAS inh – S. pyogenes SKKanGAS growth inhibitors in kanamycin, primary screen, streptokinase expression inhibitor project, SKKanGAS strain, BacTiter-Glo luminescence. AID 1662, 2009. 6 h. inhibition, % at 7.5 µM. 1.3% of 300,000 active;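 active = mean replicate score, as percent of positive control median, at least 50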;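 also: strain carries kanamycin resistance gene driven by streptokinase promoter and grows in 40 µg/ml kanamycin; loss of luminescence reflects streptokinase promoter inhibition or plain growth inhibition; 0% = median of DMSO wells and 100% = positive control at its reference dose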
PHOSPHO1 inh – PubChem AID 1565. Phosphoethanolamine/phosphocholine phosphatase (Homo sapiens), Q8TCT1. recombinant PHOSPHO1, absorbance phosphatase assay. inhibition, % at 13.3 µM. 1.1% of 290,000 active; in the data active = inhibition above about 60%
Target sequence (Q8TCT1 whole entry, looked up): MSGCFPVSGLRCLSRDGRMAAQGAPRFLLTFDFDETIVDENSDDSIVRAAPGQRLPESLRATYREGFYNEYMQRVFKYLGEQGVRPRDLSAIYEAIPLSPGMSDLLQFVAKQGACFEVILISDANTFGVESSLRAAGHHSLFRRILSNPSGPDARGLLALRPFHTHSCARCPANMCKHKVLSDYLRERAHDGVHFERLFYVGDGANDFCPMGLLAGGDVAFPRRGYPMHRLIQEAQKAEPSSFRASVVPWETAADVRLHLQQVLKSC
Platelet DG rel – inhibitors of platelet dense granule secretion, primary screen, cell-based, MLPCN, human platelets | human platelet-rich plasma, SFLLRN dense granule ATP release, luminescence | inhibition, %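 (compounds screened at 7.5 µM in platelet-rich plasma)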 | AID 1663, 2009 | 0.22% of 300,000 active;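 active = mean replicate score, as percent of positive control, at or above 50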
TPT1 inh confirm – Candida albicans TPT1 inhibitors, confirmation, biochemical, fluorescence polarization, triplicate; AID 2149, 2009; recombinant caTPT1, RNase T1 coupled; 74% of 2,400 active; shares compounds with TPT1 inhibitor; inhibition, % at 5 µM;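 active = inhibition above the primary screen limit, the mean inhibition of all tested compounds plus 3 SD, cut at about 25% in these data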
RNase T1 inh – RNase T1 inhibitors, counter-screen for TPT1 inhibitor project, biochemical, fluorescence polarization; 83% of 2,400 active; inhibition, % at 5 µM; RNase T1 cleavage, 1536-well; AID 2153, 2009; shares compounds with TPT1 inhibitor;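 active = inhibition above the solvent-only control well mean plus 3 SD, limit set per screening run, cut at about 23% in these data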;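 also: plate controls were DMSO wells with enzyme for no effect and wells without RNase T1 for full effect; inhibitors block cleavage so intact labeled substrate keeps polarization high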
* marks the source's active call; other numbers are inactive results; ? = inconclusive; / = no result given.

SMILES | Rtt109 Vps75 | WT yeast gro inh | TPT1 inhibitor | SKKanGAS inh | PHOSPHO1 inh | Platelet DG rel | TPT1 inh confirm | RNase T1 inh
Cc1cc(/C=C2\SC(=S)NC2=O)c(C)n1C | 3 | 9 | 53* | 30 | 88* | -3 | 69* | 84*
CCN1CCc2nc(NC(=O)c3ccc4c(c3)OCCO4)sc2C1 | 5 | -2 | 36* | 3 | 38 | 2 | 21 | 28*
Cc1cc(C)c(NC(=O)COC(=O)c2nc3nccc(C)n3n2)c(Cl)c1 | 2 | / | / | / | / | / | / | /
COCCNc1nc2nonc2nc1N1CCC(N(C)C)C1 (centres undefined) | -1 | -11 | -3 | -15 | 56 | -8 | / | /
CCCc1cc2c(=O)n(NC(=O)c3nn(C)cc3[N+](=O)[O-])c(C)nc2s1 | -2 | 3 | 57* | -2 | 2 | 10 | 4 | 5
Nc1nonc1C(=O)N/N=C/c1cc(Br)ccc1O | -3 | 28 | 33* | -6 | -4 | 0 | 30* | 38*
CCS(=O)(=O)Nc1ccc(C2=NN(S(=O)(=O)CC)C(c3cccs3)C2)cc1 (centres undefined) | -13 | / | 2 | -1 | 38 | 7 | / | /
O=C(Cc1ccc(NC(=O)C2CCN(C(=O)C3CCCCC3)CC2)cc1)Nc1ccc(C(=O)N2CCOCC2)cc1 | -3 | / | / | / | / | / | / | /
CCOC(=O)/C=c1\s/c(=C\c2c(OC)ccc3ccccc23)c(=O)n1CC(=O)NCC1CCCO1 (centres undefined) | ? | 1 | 28* | 16 | 10 | 17 | 41* | 50*
Cc1c(NC2=C(Cl)C(=O)N(c3ccccc3)C2=O)c(=O)n(-c2ccccc2)n1C | 8 | -1 | -6 | 2 | 19 | -3 | / | /
COc1cc(/C=C2/SC(=S)N(Cc3ccccc3)C2=O)cc(Cl)c1O | -3 | / | 37* | 73* | 20 | 7 | 4 | 22*
CCOc1ccccc1C1N=C(c2ccc(OC)cc2)CC(c2ccccc2O)N1 (centres undefined) | 18 | 20 | 0 | -2 | -4 | 0 | / | /
N#Cc1ccc(-c2ccco2)nc1SCC(=O)c1ccc(Cl)cc1 | 2 | 30 | 99* | -2 | 4 | 1 | 62* | 67*
N#C/C(=C\c1ccc(N2CCOCC2)o1)c1ccccc1 | -4 | 2 | 67* | -6 | -5 | 12 | 138* | 137*
O=C1c2ccccc2S(=O)(=O)c2cc(N3CCOCC3)ccc21 | 0 | / | 34* | -8 | / | 1 | 35* | 46*
COc1cc(OC)c(OC)cc1/C=C1/Cc2ccccc2C1=O | -1 | / | -5 | -11 | 28 | 2 | / | /
COc1cccc(Oc2c(C)oc3c(CN4CCOCC4)c(O)ccc3c2=O)c1 | 5 | / | / | / | / | / | / | /
COc1ccc2[nH]cc(/C=C/c3cc[n+](C)cc3)c2c1 | 6 | / | 71* | -9 | 30 | -2 | 83* | 90*
N#Cc1c(N)n(CCNC(=O)c2cccs2)c2nc3ccccc3nc12 | -315 | -2 | 63* | -1 | -18 | -1 | 45* | 59*
CN(CCC#N)C(=S)Nc1ccc(Oc2ccccc2)cc1 | -2 | 5 | 1 | -7 | 10 | -4 | / | /
Cc1ccc(S(=O)(=O)N2CCOCC2)cc1C(=O)OCC(=O)NCCc1ccc(F)cc1 | -6 | / | / | / | / | / | / | /
CCN(CC)c1ccc2cc(C(N)=O)c(=O)oc2c1 | -16 | -17 | 40* | 2 | -20 | 6 | 36* | 45*
CCCOc1ccc(C=Nc2ccc(OC)c(S(=O)(=O)N3CCOCC3)c2)c(O)c1 | 11 | / | / | / | / | / | / | /
COc1ccc(CNC(=O)c2ccc3c(c2)N(C)CCS3)cc1 | 0 | / | 0 | -7 | 33 | 0 | / | /
Cc1ccc(S(=O)(=O)CCC(=O)OCc2nnc(-c3ccc([N+](=O)[O-])cc3)o2)cc1 | -4 | / | / | / | / | / | / | /
SMILES | Rtt109 Vps75 | WT yeast gro inh | TPT1 inhibitor | SKKanGAS inh | PHOSPHO1 inh | Platelet DG rel | TPT1 inh confirm | RNase T1 inh
CN(c1ccccc1)S(=O)(=O)c1cccc(C(=O)NCC(=O)Nc2ccc(F)c(F)c2F)c1 | -7 | / | / | / | / | / | / | /
CCN(CC)c1ccc(/C=C/c2cc(-c3ccccc3)c3ccccc3n2)cc1 | -4 | / | 94* | 9 | 47 | -3 | 87* | 90*
COc1cc(/C=C(\C#N)C(=O)NCCc2ccccc2)cc(OC)c1O | 10 | -10 | 76* | -1 | 2 | -1 | 104* | 106*
CC(=O)c1ccc(-c2ccc(/C=C(/Sc3n[nH]c(C)n3)C(=O)O)o2)cc1 | -8 | / | 78* | 34 | 33 | 0 | 79* | 91*
O=C(CN1C(=O)NC2(CCOc3ccccc32)C1=O)NCCc1ccc(F)cc1 (centres undefined) | 1 | / | / | / | / | / | / | /
O=S(=O)(CCNC1CC1)NC1CCCCC1 | 12 | / | / | / | / | / | / | /
CCN(c1ccc(NC(=O)c2cccc(S(=O)(=O)N3CCN(C)CC3)c2)cc1)C(C)C | 1 | / | -1 | -2 | 15 | 0 | / | /
CCN(CC)c1ccc(/C=C(/C#N)C(=O)NC(C)C)o1 | 3 | -6 | 169* | -3 | 32 | 0 | 186* | 173*
Cc1ccc(-c2cn3nc(-c4ccccc4)c(-c4ccccc4)nc3n2)cc1 | / | / | 68* | 6 | 0 | -9 | 71* | 75*
CN1CCc2c(sc(NC(=O)Cc3ccc(F)cc3)c2C(N)=O)C1 | -5 | / | 0 | -1 | 30 | 8 | / | /
CCN(CC)c1ccc2cc(C(=O)Nc3ccccn3)c(=O)oc2c1 | -6 | -2 | 135* | -4 | -14 | 2 | 109* | 112*
CCC(C)n1c(C)cc(=O)n1C(C)CC (centres undefined) | -2 | / | / | / | / | / | / | /
CC1CCN(CC(=O)Nc2sc3c(c2C#N)CCC3)CC1 | 8 | 21 | 39* | -3 | 12 | -17 | 5 | 13
CCCC1=[N+](CC(=O)c2ccccc2)CCn2cccc21 | 7 | -4 | 86* | 14 | 2 | -6 | 8 | 14
CC(C1CC2CCC1C2)n1c(COc2ccccc2F)nnc1SCC(N)=O (centres undefined) | 0 | 15 | 1 | 6 | 49 | -8 | / | /

Screening data from PubChem.
